Results from PubChem BioAssay (NCI).
About 79,000 compounds went through this panel and 15% of them were active in at least one assay; those are over-represented in the sample as a whole. Cut-off read from the data, not from the text of the source: active = growth inhibition above about 70%; inactive = the rest.

Assays:
[1] = NCI Yeast Anticancer Drug Screen. Data for the rad50 strain (AID 155);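 note: 0% = growth of vehicle-only cultures of the same strain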; conditions: S. cerevisiae rad50 strain growth inhibition; at 50.0 µM; stronger effect = higher value
Outline: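 Inhibition values express reduced yeast growth in compound-treated cultures relative to vehicle-treated controls.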

[2] = NCI Yeast Anticancer Drug Screen. Data for the mec2-1 strain (AID 157); conditions: S. cerevisiae mec2-1 strain, at 50.0 µM, stronger effect = higher value
Outline: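 Vehicle-treated cultures served as reference for growth inhibition of compound-exposed mec2-1 yeast.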

[3] = NCI Yeast Anticancer Drug Screen. Data for the sgs1 mgt1 strain (AID 161);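 note: 0% = growth of cultures given vehicle only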; conditions: S. cerevisiae sgs1 mgt1 strain, at 50.0 µM, stronger effect = higher value
Outline: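 Inhibition of yeast growth, normalised to vehicle-treated controls, is reported for a strain bearing genetic alterations in DNA damage repair.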

[4] = NCI Yeast Anticancer Drug Screen. Data for the cln2 rad14 strain (AID 165);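 note: 0% = growth equal to vehicle treated cultures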; conditions: S. cerevisiae cln2 rad14 strain, at 50.0 µM, stronger effect = higher value
Outline: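 Each compound was tested on cln2 rad14 yeast. Inhibition of growth was calculated against vehicle-exposed controls.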

[5] = NCI Yeast Anticancer Drug Screen. Data for the bub3 strain (AID 167); conditions: S. cerevisiae bub3 mutant strain, at 50.0 µM, stronger effect = higher value
Outline: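 Steps: expose the mutant yeast strain to compound; grow alongside vehicle-treated cultures; measure growth; express inhibition against the vehicle cultures.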

[6] = NCI Yeast Anticancer Drug Screen. Data for the mlh1 rad18 strain (AID 175); conditions: S. cerevisiae mlh1 rad18 strain growth inhibition; at 50.0 µM; stronger effect = higher value
Outline: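 Vehicle-treated cultures served as the reference for growth inhibition in a yeast strain carrying DNA damage repair alterations exposed to each compound.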

Measured: growth inhibition

O=C(O)c1cc(O)c(O)c(Cl)c1
inactive: [1] 10.3% | [2] 6.15% | [3] 4.1% | [4] -9% | [5] 6.6% | [6] 5.05%

NC(CCCCCCCCCCP(=O)(O)O)C(=O)O (stereo unspecified)
inactive: [1] -39.6% | [2] -41.5% | [3] -76.4% | [4] -12.1% | [5] -19.6% | [6] -18.6%

CCOC(=O)C(=O)Nc1ccccc1OCC
inactive: [1] 3.3% | [2] 11.2% | [3] -11.2% | [4] -27.7% | [5] 0.9% | [6] 4.2%

CC1(C)CC(=O)c2c(N)n[nH]c2C1
inactive: [1] -0.35% | [2] 3.1% | [3] -8.55% | [4] -2.2% | [5] 1.35% | [6] -15%

Nc1ccc(C2NC=CN2)cc1
inactive: [1] -12.1% | [2] -7.65% | [3] -0.7% | [4] 29.8% | [5] -3.15% | [6] -1.65%

CCN(CC)Cc1cc(C(C)(C)CC)cc(-c2ccccc2)c1O
inactive: [1] -11.2% | [2] -33.6% | [3] -12.6% | [4] -24.9% | [5] 8.5% | [6] -4.1%

CCC(CC)(Cc1ccccc1)C(=O)O
inactive: [1] 9.65% | [2] -17.7% | [3] 12.7% | [4] 1.65% | [5] 11.7% | [6] 36.4%

COC(=O)NCc1nc2cc3c[nH][nH]c3cc2n1
inactive: [1] -8.15% | [2] 0.05% | [3] 14.9% | [4] -16% | [5] 11.6% | [6] 11.2%

CCOC(=O)CN/N=C(\N)CSS(=O)(=O)O
inactive: [1] -5.25% | [2] -17.4% | [3] -2.05% | [4] 13.3% | [5] 9.65% | [6] 3.05%

CCC/C=C(/C=N/Nc1ccc([N+](=O)[O-])cc1[N+](=O)[O-])CC
inactive: [1] 16.4% | [2] -10.7% | [3] -7.8% | [4] 32.6% | [5] 0.75% | [6] 4.05%

CC(CN(C)C)/C(=N\Nc1ccccc1)c1ccccc1 (stereo unspecified)
inactive: [1] 16.5% | [2] 10% | [3] 29.2% | [4] 1.1% | [5] -7.85% | [6] 35.4%

CCOC(=S)SC(=S)SC(=S)OCC
inactive: [1] 1.15% | [2] -27.1% | [3] 2.6% | [4] -27.8% | [5] -7.75% | [6] -22.2%

CCC(C)(CC)OC(=O)c1ccc([N+](=O)[O-])cc1
inactive: [1] -0.35% | [2] -0.45% | [3] 5.05% | [4] -7.4% | [5] 2.85% | [6] 43.3%

CSc1nc2nc[nH]c2c(=O)[nH]1
inactive: [1] 3.45% | [2] 0.3% | [3] -16.2% | [4] -14.2% | [5] -1.85% | [6] -3.65%

O=C1NC(c2ccccc2)C1N(Cc1ccccc1)Cc1ccccc1 (stereo unspecified)
inactive: [1] 21.3% | [2] 0.55% | [3] 22.2% | [4] 11.4% | [5] 12.8% | [6] 9.8%

Nc1cccc(CNC(=O)COc2ccc(Cl)cc2C(=O)O)c1
inactive: [1] -0.9% | [2] 14% | [3] -2.7% | [4] -7.6% | [5] 18.4% | [6] 10.4%

CC(=O)OC1C[C@H]2C(OC(=O)c3ccccc3)C3C4(OC(C)=O)COC4C[C@H](OC(C)=O)[C@@]3(C)C(OC(C)=O)[C@H](OC(C)=O)C(=C1C)C2(C)C (stereo partly specified)
inactive: [1] 41.2% | [2] 22.6% | [3] 31.7% | [4] 28.9% | [5] 26.4% | [6] 35.2%

CC(=O)OC1C[C@@](C)(O)[C@@]23O[C@@H]2[C@@H]2O[C@]2(C)C3C2OC(=O)C(C)[C@H]12 (stereo partly specified)
inactive: [1] -0.25% | [2] -20.9% | [3] -6.85% | [4] 7.55% | [5] -6.3% | [6] -9.6%

O=c1oc2ccccc2c(O)c1C(c1ccc2c(c1)OCO2)N1CCCC1 (stereo unspecified)
inactive: [1] 7.4% | [2] 36.7% | [3] 19.9% | [4] 15.3% | [5] 8.35% | [6] 22.9%

Cc1cc2c(cc1Cl)SC(N/N=C(\N)c1ccc(Cl)cc1)=NS2(=O)=O
inactive: [1] -34.2% | [2] -0.8% | [3] -12.3% | [4] -16.2% | [5] -14.4% | [6] -8.1%

O=C1c2ccccc2-c2cc(Br)c(NC(=O)C3CCCCC3C(=O)O)cc21 (stereo unspecified)
inactive: [1] 0.2% | [2] 3.55% | [3] 20.6% | [4] 25.8% | [5] -1.2% | [6] 3.6%
